Rows were chosen to be rich in hits. Some 10% of all compounds tested hit in one or more screens of this group.
GPT2 inh – blocks human glutamate pyruvate transaminase 2; 0.25% of 100,000 active; AID 1671188; Potency, µM (titrated, usually from 57.7 µM), without a hit: at the top dose activity change, negative = inhibition, actives largely listed as inhibitors; Recombinant GPT2, coupled pyruvate oxidase/HRP Amplex Red fluorescence; note: nearly all actives have a fitted effect of over 60% in size
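Inhibition is scored from Amplex Red fluorescence generated when pyruvate oxidase and HRP act on pyruvate released by GPT2. Reactions contain 10ng/uL enzyme, 250uM a-KG and 2mM L-alanine and run 30 min at room temperature.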
hNpr1 antagonist – human Npr1 receptor antagonism | HEK293 hNpr1 GloSensor cGMP, ANP-stimulated luminescence | Potency, µM (doses to about 46.3 µM), without a hit: at the top dose activity change, negative = inhibition, most hits filed as inhibitors | 1.6% of 76,000 active | AID 1347048; calls by dose curve; note: nearly all actives have a fitted effect of over 60% in size
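Compound pre-incubated 30 min at room temperature on GloSensor-loaded HEK293 cells stably carrying hNpr1 and the pGS-40F cGMP biosensor. Stimulation uses hNppA at 0.1 nM final; luminescence is taken at baseline and 20 min post-agonist.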
3T3 cytotox – kills NIH 3T3 cells | Potency, µM (doses to about 96.7 µM), for inactives: top-dose activity change, negative = cytotoxicity, actives largely listed as inhibitors | NIH 3T3 viability, CellTiter-Glo ATP luminescence, 48-72 h | 4.3% of 94,000 active | AID 1345082; note: nearly all actives have a fitted effect of over 55% in size
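NIH 3T3 cells at 400 cells/well received 23 nL of compound by pintool and were incubated 48 or 72 h at 37 °C. Viability was read as ATP-coupled CellTiter-Glo luminescence.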
HEK293 tox – kills HEK 293 cells; HEK 293 viability, ATP luminescence (CellTiter-Glo), 48-72 h; AID 1345083; Potency, µM (highest dose often 115 µM), inactives show at the highest dose activity change, negative = cytotoxicity, actives largely listed as inhibitors; 6.6% of 94,000 active; note: nearly all actives have a fitted effect of over 60% in size
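Luminescence from cellular ATP, measured with CellTiter-Glo, indicates HEK 293 viability. Cells plated at 250 cells/well are treated with compound for 48 or 72 hr at 37 degree Celsius before reagent addition.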
Luciferase inh – Photinus pyralis luciferase inhibition | Potency, µM (series often up to 115 µM), hits mostly inhibitors | purified P. pyralis luciferase, luminescence, biochemical | P08659 | 2.5% of 76,000 active | AID 1347043; note: nearly all actives have a fitted effect of over 65% in size
Target sequence (P08659 whole entry, looked up): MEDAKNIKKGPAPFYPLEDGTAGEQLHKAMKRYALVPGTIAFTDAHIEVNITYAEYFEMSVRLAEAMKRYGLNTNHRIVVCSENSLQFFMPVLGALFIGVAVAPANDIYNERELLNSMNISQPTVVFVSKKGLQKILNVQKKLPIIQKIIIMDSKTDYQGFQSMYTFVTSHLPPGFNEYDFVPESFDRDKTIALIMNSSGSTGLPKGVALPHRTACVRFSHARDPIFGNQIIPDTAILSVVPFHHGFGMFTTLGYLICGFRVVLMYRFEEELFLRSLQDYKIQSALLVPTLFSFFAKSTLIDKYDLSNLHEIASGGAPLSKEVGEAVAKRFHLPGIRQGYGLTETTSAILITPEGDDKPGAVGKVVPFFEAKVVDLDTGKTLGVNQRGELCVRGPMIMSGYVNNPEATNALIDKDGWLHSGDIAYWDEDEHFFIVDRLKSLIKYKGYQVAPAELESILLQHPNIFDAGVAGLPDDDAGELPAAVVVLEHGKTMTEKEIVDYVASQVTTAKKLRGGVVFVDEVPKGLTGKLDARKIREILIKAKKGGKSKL
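Inhibitors were tested against purified firefly luciferase in a biochemical, low-substrate format (both substrates at 10uM) and luminescence measured with a CCD imager.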
Numbers without * were called inactive; [ ] = dose if it differs, or a comment. Unless noted, calls come from the whole dose curve; as a rule, active = well fitted curve in the direction sought with a large enough effect; inconclusive = small, poorly fitted or top-dose-only effect, or another doubt; inactive = no such curve, though single readings can be large; an effect the other way counts as inactive or inconclusive. % is set by controls: 0 for no effect and ±100 for the full control effect; potency is the fitted concentration of half-maximal effect.

For COCc1ccccc1-c1nccc2c(=O)cc(-c3cnn(C)c3)oc12 the results were GPT2 inh -15%[88.5 µM], hNpr1 antagonist 1%[70.6 µM], 3T3 cytotox inconclusive, HEK293 tox -10%[172 µM] and Luciferase inh inactive.
COc1cccc(CN(C)Cc2ccc(C)o2)c1O was read as GPT2 inh inactive, hNpr1 antagonist -2%, 3T3 cytotox 2%, HEK293 tox -24% and Luciferase inh inactive.
Screening COC(=O)N1CCN(c2nccc(Nc3ccccc3F)n2)CC1 returned GPT2 inh 1%[88.5 µM], 3T3 cytotox inconclusive and HEK293 tox 89µM*.
Screening Cn1c(CN2CCN(c3ccc(C#N)cn3)CC2)nnc1C1CC(N)C1 (stereo not given) returned GPT2 inh inactive, hNpr1 antagonist 3%, 3T3 cytotox 1%, HEK293 tox 1% and Luciferase inh inactive.
O=C1CC(c2noc(-c3cc(F)cc(F)c3)n2)CN1c1ccc(F)cc1 (stereo not given) was read as GPT2 inh inactive, hNpr1 antagonist 0%, 3T3 cytotox inconclusive, HEK293 tox inconclusive and Luciferase inh inactive.
Screening CN(C)CCN(C)C(=O)c1ccc(-c2ncc3cnc(-c4cccc(F)c4)cn23)cc1 returned GPT2 inh inconclusive, hNpr1 antagonist -6%[70.6 µM], 3T3 cytotox 45µM*, HEK293 tox 50µM* and Luciferase inh inactive.
`Cc1cnn(Cc2cc(C(=O)N3CCCCCC3c3nnc(-c4ccccc4)o3)no2)c1` (stereo not given) gave GPT2 inh inactive, hNpr1 antagonist 1%, 3T3 cytotox -10%, HEK293 tox 3% and Luciferase inh inactive.
Screening COc1ccc(CN2CCc3nc(C(=O)Nc4ccc(Cl)cc4)oc3CC2)cn1 returned GPT2 inh 0%[88.5 µM], hNpr1 antagonist 4µM*, 3T3 cytotox inconclusive, HEK293 tox inconclusive and Luciferase inh inconclusive.
`CNC(=O)[C@H]1C[C@]2(CCCCN(C)C2=O)N(C(=O)C2CC2)[C@H]1c1ccco1` gave 3T3 cytotox inconclusive and HEK293 tox inactive.
For COc1ccc(S(=O)(=O)N2CCc3c(C(=O)NCCc4cccs4)cccc32)cc1 the results were GPT2 inh -14%, hNpr1 antagonist inconclusive, 3T3 cytotox -28%, HEK293 tox 25µM* and Luciferase inh inactive.
`COc1ccc(CCC(=O)N2CCCC(c3nc(-c4ccccc4)no3)CCNC(=O)CC2)cc1` (stereo not given) gave GPT2 inh inactive, hNpr1 antagonist 5%, 3T3 cytotox inconclusive, HEK293 tox 89µM* and Luciferase inh inactive.
Screening Cc1nn(C(=O)CCCC(=O)N2CCC(Cc3nncn3-c3ccccc3)CC2)c2ccccc12 returned GPT2 inh inactive, hNpr1 antagonist -5%, 3T3 cytotox -4%, HEK293 tox -10% and Luciferase inh inactive.
For O=C(NC1CC1)c1ccc2nc(-c3ccncc3)oc2c1 the results were GPT2 inh inactive, 3T3 cytotox inconclusive and HEK293 tox inconclusive.
For COc1ccc(C(=O)N2CCC(Oc3nccnc3N(C)C)C2)c(OC)c1 (stereo not given) the results were GPT2 inh inactive, hNpr1 antagonist 0%, 3T3 cytotox inactive, HEK293 tox inconclusive and Luciferase inh 20µM*.
Screening CCOc1cc(C(=O)Nc2ccc(Cl)c(-c3nc4ccccc4[nH]3)c2)cc(OCC)c1OCC returned GPT2 inh 2%.
COc1cccc(-c2cccc(C(=O)N3CCN(C(=O)c4ccc(Cl)cc4)CC3)c2)c1 was read as GPT2 inh -3%, 3T3 cytotox inconclusive and HEK293 tox inconclusive.
COC(=O)[C@@H]1Cc2c([nH]c3ccccc23)[C@H]2C[C@@H](NC3CC3)C[C@@H](c3ccc(F)cc3)N21 was read as GPT2 inh -24%[88.5 µM], hNpr1 antagonist inconclusive, 3T3 cytotox 28µM*, HEK293 tox 8.9µM* and Luciferase inh inactive.

Compound activity as filed in PubChem.
